The values below come from PubChem BioAssay (NCATS).

Each structure is given as a SMILES string. Values joined by “and” are separate entries in the source; they are usually repeats but may differ in a detail not shown here. Identical values can stand only once. Values without a mark were called inactive. Inconclusive results are not listed. Active and inactive are the calls of the source. Unless noted, calls come from the whole dose curve; as a rule, active = well fitted curve in the direction sought with a large enough effect; inconclusive = small, poorly fitted or top-dose-only effect, or another doubt; inactive = no such curve, though single readings can be large; an effect the other way counts as inactive or inconclusive.

Test [1] can be described thus: qHTS assay to identify small molecule inhibitors of chordoma cells - UCH-1 (AID 1259355). Note: nearly all actives have a fitted effect of over 55% in size. Note: potency is the fitted concentration of half-maximal effect; series mostly up to about 46 µM. The essentials:
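800 cells/well, overnight attach; compounds pinned at 15 concs, then auranofin/camptothecin/doxorubicin/rubitecan/topotecan combo added; 48hr 37 C, 5% CO2; CellTiter-Glo, 30min RT, luminescence.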

A short description of test [2]: qHTS assay to identify small molecule inhibitors of chordoma cells - UCH-2 (AID 1259356). Note: series mostly up to about 46 µM; % is set by controls: 0 for no effect and ±100 for the full control effect.
Test [3] in a line: NS1 protein of Zika virus - qHTS assay to identify small molecule inhibitors in human HEK 293 cells (AID 1347053).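 Note: series mostly up to about 46 µM; plate controls were infected untreated cells for no effect and uninfected cells for full effect; nearly all actives have a fitted effect of over 55% in size.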 In outline:
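In this cell-based screen, HEK 293 cultures received compound for one hour before Zika MR766 at MOI = 0.5. NS1 was quantified 24 hours later by TR-FRET, normalized to virus-free wells and infected wells.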

A short description of test [4]: qHTS of pediatric cancer cell lines to identify multiple opportunities for drug repurposing: Primary screen for TC32 cells (AID 1347089). Note: nearly all actives have a fitted effect of over 60% in size. Note: potency is the fitted concentration of half-maximal effect. In outline:
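TC32 cells, 500-1,000/well in growth medium, compound-treated 48 h at 37 °C; viability from CellTiter-Glo luminescence. Primary screen: MIPE 11-point (0.78 nM–46 µM final), NPC 8-point (0.59 nM–46 µM final); confirmatory at 11-point dilutions.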

The nature of test [5]: qHTS of pediatric cancer cell lines to identify multiple opportunities for drug repurposing: Primary screen for DAOY cells (AID 1347090).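 Note: series mostly up to about 46 µM; plate controls were DMSO for no effect and bortezomib for full effect; nearly all actives have a fitted effect of over 55% in size.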 The essentials: (§1)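 Cell viability, CellTiter-Glo luminescence; 500-1,000 cells/well, 8- or 11-point titration, 48 h compound exposure at 37 degrees C, 5% CO2. Controls: DMSO neutral, bortezomib 2.3 µM final as positive.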
A short description of test [6]: qHTS of pediatric cancer cell lines to identify multiple opportunities for drug repurposing: Primary screen for SJ-GBM2 cells (AID 1347091).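 Note: plate controls were DMSO neutral control for no effect and bortezomib for full effect.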 In outline: as §1
Test [7] can be described thus: P-glycoprotein substrates identified in KB-8-5-11 adenocarcinoma cell line, qHTS therapeutic library screen (AID 1346987). Note: nearly all actives have a fitted effect of over 65% in size. Note: potency is the fitted concentration of half-maximal effect. In outline: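 Compounds are pinned in dose-response onto KB-8-5-11 cells (500 cells/well, colchicine-free medium) and left 72 h at 37 degree C. CellTiter-Glo luminescence then yields AC50 values.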
A short description of test [8]: Natriuretic polypeptide receptor (hNpr1) antagonism - Pilot counterscreen GloSensor control cell line (AID 1347045; calls by dose curve; note: series mostly up to about 38 µM; % is set by controls: 0 for no effect and ±100 for the full control effect). In outline:
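Control counterscreen: luciferase cGMP-biosensor HEK293 cells (no Npr1) received compound for 30 min at room temperature after GloSensor substrate loading. Luminescence was measured before and 20 min after soluble guanylyl cyclase activation by 50 uM nitroprusside.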

In test [9] the target is Atrial natriuretic peptide receptor 1 (Homo sapiens) (UniProt P16066). As to the kind of experiment: Natriuretic polypeptide receptor (hNpr1) antagonism - Pilot screen (AID 1347049; calls by dose curve;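 note: HEK293 cells with hNpr1 and GloSensor cGMP luciferase stimulated by 0.1 nM hNppA; agonist-evoked cGMP luminescence read 20 min after hNppA addition; series mostly up to about 58 µM; % is set by controls: 0 for no effect and ±100 for the full control effect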). The essentials:
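Receptor antagonism read as cGMP-dependent luminescence in hNpr1/pGS-40F HEK293 cells: pre-read after 30 min compound exposure, post-read 20 min after hNppA agonist at 0.1 nM final, all at room temperature, protected from light; A-71915 titration as control.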

Test [10] deals with Atrial natriuretic peptide receptor 2 (Homo sapiens) (UniProt P20594). Description: Natriuretic polypeptide receptor (hNpr2) antagonism - Pilot subtype selectivity assay (AID 1347050; calls by dose curve; note: % is set by controls: 0 for no effect and ±100 for the full control effect). In outline: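 Antagonist mode: compounds (LOPAC1280, seven 1:5 dilutions) added 30 min before 1 nM hNppC stimulation of hNpr2-HEK293 cGMP-sensor cells; luminescence read before and 20 min after agonist at ambient temperature.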
Atrial natriuretic peptide receptor 2 (Homo sapiens), sequence (P20594 whole entry, looked up): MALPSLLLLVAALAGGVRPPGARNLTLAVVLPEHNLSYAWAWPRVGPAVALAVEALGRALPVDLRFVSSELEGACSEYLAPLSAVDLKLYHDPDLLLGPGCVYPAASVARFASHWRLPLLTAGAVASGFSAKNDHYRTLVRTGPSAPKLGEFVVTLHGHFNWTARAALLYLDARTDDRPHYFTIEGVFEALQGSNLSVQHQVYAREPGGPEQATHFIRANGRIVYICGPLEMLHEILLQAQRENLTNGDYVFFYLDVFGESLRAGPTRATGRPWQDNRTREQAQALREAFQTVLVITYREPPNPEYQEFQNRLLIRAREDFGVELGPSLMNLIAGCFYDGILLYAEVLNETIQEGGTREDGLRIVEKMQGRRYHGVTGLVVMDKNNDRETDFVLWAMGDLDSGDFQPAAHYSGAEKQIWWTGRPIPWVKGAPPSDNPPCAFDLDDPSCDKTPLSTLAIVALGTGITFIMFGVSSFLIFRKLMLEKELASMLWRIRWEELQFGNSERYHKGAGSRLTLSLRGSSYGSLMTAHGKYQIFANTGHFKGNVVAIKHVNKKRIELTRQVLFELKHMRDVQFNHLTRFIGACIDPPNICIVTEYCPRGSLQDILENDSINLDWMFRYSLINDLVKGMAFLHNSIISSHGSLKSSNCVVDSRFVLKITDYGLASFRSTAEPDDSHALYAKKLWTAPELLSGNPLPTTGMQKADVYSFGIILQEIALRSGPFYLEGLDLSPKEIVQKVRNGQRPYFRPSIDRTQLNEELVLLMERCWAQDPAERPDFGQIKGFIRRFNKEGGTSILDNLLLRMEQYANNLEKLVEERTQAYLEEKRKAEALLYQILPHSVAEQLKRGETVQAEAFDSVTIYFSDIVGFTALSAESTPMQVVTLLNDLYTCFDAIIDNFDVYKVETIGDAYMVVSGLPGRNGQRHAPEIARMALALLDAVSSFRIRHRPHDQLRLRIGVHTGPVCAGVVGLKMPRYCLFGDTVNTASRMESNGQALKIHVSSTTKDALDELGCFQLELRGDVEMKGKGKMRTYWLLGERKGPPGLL

Test [11] addresses T1, Tyrosine-protein phosphatase non-receptor type substrate 1 (Homo sapiens) + Leukocyte surface antigen CD47 (Homo sapiens) (UniProt P78324+Q08722). Description: CD47-SIRPalpha protein protein interaction - LANCE assay qHTS validation (AID 1347057; active = well fitted curve in the direction sought with a large enough effect in the signal ratio, with a control signal flat, not every such curve was filed as active; the % refers to the signal ratio; note: series mostly up to about 38 µM; 0% is about no effect). The essentials: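 Inhibition of soluble CD47/SIRPalpha ectodomain association by titrated compounds, measured as 665/615 nm time-resolved FRET ratio after sequential 30 min room-temperature incubations.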

Test [12] has as its target T1, Tyrosine-protein phosphatase non-receptor type substrate 1 (Homo sapiens) + Leukocyte surface antigen CD47 (Homo sapiens). As to the kind of experiment: CD47-SIRPalpha protein protein interaction - HTRF assay qHTS validation (AID 1347058; active = well fitted curve in the direction sought with a large enough effect in the signal ratio, not every such curve was filed as active; the % refers to the signal ratio; note: series mostly up to about 38 µM; 0% is about no effect). In outline: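 Soluble extracellular domains (6His-CD47, Avi-tag-biotinylated SIRPalpha) in PBS pH 7.4 with 0.05% IGEPAL CA-630. Compounds were preincubated 30 min at RT with CD47 and anti-His-Eu, then SIRPalpha and SAV-XL665 were added. TR-FRET 665/615 ratio.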

The target is the same in test [13]. Description: CD47-SIRPalpha protein protein interaction - Alpha assay qHTS validation (AID 1347059). In outline: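 AlphaScreen signal between CD47-His (12.5 nM) and biotin-SIRPalpha (25 nM) soluble extracellular domains, bead-captured via Ni-NTA and streptavidin. Compounds, in 7-point titrations, met SIRPalpha 30 min before CD47; PBS pH 7.4 with 0.05% IGEPAL.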

The target of test [14] is Parathyroid hormone/parathyroid hormone-related peptide receptor (Homo sapiens) (UniProt Q03431). As to the kind of experiment: qHTS for PTHR1 Agonists: Optimization Screen against the NCGC LOPAC library (AID 1347079).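 Note: GloSensor cAMP luminescence in HEK-293 GP2 cells expressing human PTHR1 with IBMX; 0% is about no effect.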 The essentials:
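HEK-293 GP2 cells, PTHR1 + GloSensor cAMP; 3000 cells/well, o/n. Luciferin + IBMX 0.5mM each (stock), 1 hr 37C. Cpd titration, 1 hr 37C. Lum after 15 min RT. Ctrl M-PTH(1-15) top 10uM.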

T1 sequence (P78324 whole entry, looked up, the tested form may be a part): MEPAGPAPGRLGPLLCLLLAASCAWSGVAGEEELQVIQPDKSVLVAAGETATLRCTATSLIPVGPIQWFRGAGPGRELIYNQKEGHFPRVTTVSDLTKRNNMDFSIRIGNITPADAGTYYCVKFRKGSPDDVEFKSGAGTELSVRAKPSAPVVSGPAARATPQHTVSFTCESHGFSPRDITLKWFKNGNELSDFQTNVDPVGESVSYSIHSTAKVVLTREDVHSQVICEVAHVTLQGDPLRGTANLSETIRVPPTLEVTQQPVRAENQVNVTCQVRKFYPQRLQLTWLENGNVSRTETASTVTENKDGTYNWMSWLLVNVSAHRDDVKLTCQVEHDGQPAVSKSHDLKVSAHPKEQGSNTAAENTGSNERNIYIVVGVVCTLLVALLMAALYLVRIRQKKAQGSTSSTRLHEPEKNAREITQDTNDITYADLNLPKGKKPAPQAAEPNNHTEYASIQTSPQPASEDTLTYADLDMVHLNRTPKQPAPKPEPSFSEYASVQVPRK
T1 sequence (Q08722 whole entry, looked up, the tested form may be a part): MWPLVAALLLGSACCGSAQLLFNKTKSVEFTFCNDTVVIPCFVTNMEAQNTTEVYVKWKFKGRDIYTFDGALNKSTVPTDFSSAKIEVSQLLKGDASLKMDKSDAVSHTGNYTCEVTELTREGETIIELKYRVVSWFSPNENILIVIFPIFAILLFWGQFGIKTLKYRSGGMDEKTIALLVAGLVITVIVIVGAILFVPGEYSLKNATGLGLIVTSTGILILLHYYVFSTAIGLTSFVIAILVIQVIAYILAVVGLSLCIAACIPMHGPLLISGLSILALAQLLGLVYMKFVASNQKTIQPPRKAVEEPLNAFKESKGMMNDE
Parathyroid hormone/parathyroid hormone-related peptide receptor (Homo sapiens), sequence (Q03431 whole entry, looked up): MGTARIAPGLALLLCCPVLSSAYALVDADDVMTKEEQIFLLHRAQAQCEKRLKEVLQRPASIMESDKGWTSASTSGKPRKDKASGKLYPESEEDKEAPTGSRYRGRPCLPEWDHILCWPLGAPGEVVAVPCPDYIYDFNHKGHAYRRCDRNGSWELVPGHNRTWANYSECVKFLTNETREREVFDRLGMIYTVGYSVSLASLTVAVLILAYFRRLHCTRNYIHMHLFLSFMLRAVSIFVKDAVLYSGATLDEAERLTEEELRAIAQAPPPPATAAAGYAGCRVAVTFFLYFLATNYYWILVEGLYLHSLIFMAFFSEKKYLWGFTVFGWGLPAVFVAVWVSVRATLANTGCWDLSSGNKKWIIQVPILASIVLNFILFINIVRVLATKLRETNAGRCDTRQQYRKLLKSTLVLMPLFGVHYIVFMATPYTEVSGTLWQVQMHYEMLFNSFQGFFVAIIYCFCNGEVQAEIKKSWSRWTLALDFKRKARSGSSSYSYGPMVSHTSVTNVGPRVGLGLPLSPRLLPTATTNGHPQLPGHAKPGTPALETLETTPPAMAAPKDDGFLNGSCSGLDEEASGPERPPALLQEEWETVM
Atrial natriuretic peptide receptor 1 (Homo sapiens), sequence (P16066 whole entry, looked up): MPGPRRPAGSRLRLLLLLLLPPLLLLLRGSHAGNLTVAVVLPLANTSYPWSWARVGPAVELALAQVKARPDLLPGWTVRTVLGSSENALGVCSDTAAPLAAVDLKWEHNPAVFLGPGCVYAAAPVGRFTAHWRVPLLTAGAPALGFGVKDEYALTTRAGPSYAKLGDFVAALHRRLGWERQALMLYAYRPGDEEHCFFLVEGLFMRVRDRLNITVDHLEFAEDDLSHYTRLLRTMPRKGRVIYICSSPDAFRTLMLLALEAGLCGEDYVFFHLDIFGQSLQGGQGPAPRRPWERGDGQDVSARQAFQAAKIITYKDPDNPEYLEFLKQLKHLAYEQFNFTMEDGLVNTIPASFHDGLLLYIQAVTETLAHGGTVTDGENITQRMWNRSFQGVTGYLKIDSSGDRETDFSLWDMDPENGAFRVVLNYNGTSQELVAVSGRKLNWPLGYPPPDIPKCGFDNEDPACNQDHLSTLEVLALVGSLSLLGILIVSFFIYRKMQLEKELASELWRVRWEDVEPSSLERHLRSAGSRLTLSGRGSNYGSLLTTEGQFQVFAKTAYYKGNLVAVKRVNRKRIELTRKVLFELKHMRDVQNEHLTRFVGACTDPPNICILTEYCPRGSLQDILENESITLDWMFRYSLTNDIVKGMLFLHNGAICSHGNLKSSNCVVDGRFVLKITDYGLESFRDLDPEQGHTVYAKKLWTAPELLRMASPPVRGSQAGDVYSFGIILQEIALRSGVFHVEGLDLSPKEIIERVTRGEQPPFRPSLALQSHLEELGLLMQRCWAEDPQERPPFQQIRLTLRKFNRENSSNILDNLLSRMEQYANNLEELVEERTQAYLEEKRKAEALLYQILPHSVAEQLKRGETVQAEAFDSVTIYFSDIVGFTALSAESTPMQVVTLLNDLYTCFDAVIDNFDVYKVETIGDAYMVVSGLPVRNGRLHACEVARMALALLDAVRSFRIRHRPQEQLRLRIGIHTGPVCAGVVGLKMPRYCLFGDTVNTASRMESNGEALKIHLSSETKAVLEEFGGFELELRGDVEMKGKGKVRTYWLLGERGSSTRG

Turning to `CC1=C(C/C=C(\C)CCC[C@H](C)CCC[C@H](C)CCCC(C)C)C(=O)c2ccccc2C1=O`, the Potency entry in test [1], in test [3], in [4], in test [5] and in test [6] was “inactive” throughout. Further, the call in test [2] was inactive.

`CC(O)COc1ccccc1` (stereo not given): the Potency entry in [1], in test [7], in [3], in test [4] and in test [6] was “inactive” each time. Further, the compound was called inactive in test [2].

Take `CC(=O)Oc1c(C)c(C)c2c(c1C)CC[C@@](C)(CCC[C@H](C)CCC[C@H](C)CCCC(C)C)O2`: the Potency entry in test [1], in [7], in [3], in test [5] and in test [6] was “inactive” each time. The call in [2] was inactive.

With `O=C(O)[C@@H]1CSCN1`, the Potency entry in test [1], in [7], in [3], in test [5] and in test [6] was “inactive” each time. The call in test [2] was inactive.

As for `C/C(=C(\CCOP(=O)(O)O)SC(=O)c1ccccc1)N(C=O)Cc1cnc(C)nc1N`, the Potency entry in [1] and in test [7] was “inactive” throughout. In addition, the compound was classed as inactive in test [2]. In [3], the activity change, negative = inhibition was 3.35% [at 4.81 µM]. Besides, the values for the activity change, negative = cytotoxic in test [5] and in test [6] were 7.92% [at 4.84 µM] and 25.6% [at 4.84 µM], respectively.

As to `COc1ccc2cc1Oc1ccc(cc1)C[C@H]1c3c(cc4c(c3Oc3cc5c(cc3OC)CCN(C)[C@@H]5C2)OCO4)CCN1C`, in [1], the activity, negative = inhibition is -13.6% [at 1.88 µM]. For the same compound, the compound was classed as inactive in test [2]. Also, the Potency in test [7] is 20.6 µM (active). In addition, in test [5], the Potency entry was “inactive”.

`Cc1ccc2nc(N)[nH]c(=O)c2c1Sc1ccncc1`: the Potency entry in [1] and in test [3] was “inactive” each time. Also, the compound was classed as inactive in test [2]. In [4], the Potency was 8.36 µM (active).

Take `CC[N+](CC)(CC)CCOc1ccc(/C=C/c2ccccc2)cc1`: the Potency result in [1] and in test [3] was “inactive” each time. In test [2], the compound was called inactive. In test [4], the Potency is 21 µM (active).

With `C[C@H]1O[C@H](O[C@H]2[C@H](O)[C@@H](O)[C@@H](O[C@H]3[C@H](O)[C@@H](O)[C@H](O)O[C@@H]3CO)O[C@@H]2CO)[C@H](O)[C@@H](O)[C@@H]1N[C@H]1C=C(CO)[C@@H](O)[C@H](O)[C@H]1O`, the Potency result in test [1], in [7], in test [3], in test [5] and in test [6] was “inactive” each time. Further, in test [2], the call was inactive.

In the case of `C[C@](N)(Cc1ccc(O)cc1)C(=O)O`, the Potency result in test [1], in [10], in test [3] and in [14] was “inactive” each time. Moreover, the compound was called inactive in test [2], in [8], in test [9], in test [11], in test [12] and in test [13]. For the same compound, the activity change, negative = cytotoxic is 12.9% [at 4.81 µM] in test [4] and 11.8% [at 4.84 µM] in [6].

For the compound `CC(=O)Oc1ccc(C2(c3ccc(OC(C)=O)cc3)C(=O)Nc3ccccc32)cc1`, the Potency in test [1] is 3.55 µM (active) and 3.98 µM (active). The Potency result in test [7], in [3], in test [4], in [5] and in test [6] was “inactive” throughout.

In the case of `Cc1cc(CC(=O)O)n(C)c1C(=O)c1ccc(Cl)cc1`, the Potency entry in test [1], in test [3], in [4], in test [5] and in test [6] was “inactive” throughout. For the same compound, the compound was called inactive in [2].

Turning to `CN(N=O)C(=O)N[C@@H]1[C@@H](O)[C@H](O)[C@@H](CO)O[C@@H]1O`, the Potency result in test [1], in [3], in test [4], in [5] and in [6] was “inactive” each time. For the same compound, the compound was classed as inactive in test [2].

Take `NS(=O)(=O)c1cc2c(cc1Cl)NC(CSCc1ccccc1)=NS2(=O)=O`: the Potency result in [1], in [3], in test [4], in test [5] and in test [6] was “inactive” each time. Moreover, the compound was classed as inactive in [2].

As to `CC1(C)CO[C@@H](CC(=O)O)CN1`, the Potency entry in test [1], in test [3], in [4], in [5] and in test [6] was “inactive” each time. In [2], the outcome was inactive.

Consider `C=Cc1c(C)c2cc3[nH]c(cc4nc(cc5nc(cc1[nH]2)C(C)=C5CCC(=O)O)C(CCC(=O)O)=C4C)c(C)c3C=C`, for which the result in test [2], in test [9], in [11] and in test [13] was inactive. Moreover, the Potency result in test [7], in test [3], in test [14], in test [4], in test [5] and in [6] was “inactive” in each case.
